Experimental data reported in PubChem BioAssay (Tox21).
Results filed as inconclusive are left out. Activity calls are given as the source filed them. Calls follow the shape of the dose curve; as a rule, active = well fitted curve in the direction sought with a large enough effect in the repeat runs; inconclusive = weak or mixed curves; inactive = no such curve, though single readings can be large; an effect the other way counts as inactive or inconclusive.

Columns and labels:
[1] = A CellTox Green Cytotoxicity Assay to monitor cytotoxicity in HEK293 cells - 32 hour (AID 1224881); also: nearly all actives have a fitted effect of over 40% in size
In short: (§1)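 Fluorescence from a DNA-binding dye excluded by viable cells was measured repeatedly in the same HEK293 wells (600 cells/well) during continuous compound exposure at 37 C. Each assay gives one read point: 0, 8, 16, 24, 32 or 40 h.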

[2] = A CellTox Green Cytotoxicity Assay to monitor cytotoxicity in HepG2 cells - 0 hour (AID 1224882); also: nearly all actives have a fitted effect of over 35% in size
In short: (§2)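 Real-time cytotoxicity: fluorescence of a cell-impermeant cyanine dye binding DNA of dead HepG2 cells, measured repeatedly (0–40 h) during compound exposure at 37 C. Cells seeded 600/well with reagent, dosed after 5 h.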

[3] = A CellTox Green Cytotoxicity Assay to monitor cytotoxicity in HepG2 cells - 32 hour (AID 1224883); also: nearly all actives have a fitted effect of over 50% in size
In short: as §2

[4] = A CellTox Green Cytotoxicity Assay to monitor cytotoxicity in HEK293 cells - 8 hour (AID 1224884); also: nearly all actives have a fitted effect of over 35% in size
In short: as §1

[5] = qHTS RealTime-Glo MT Cell Viability Assay in HepG2 cells - 16 hour (AID 1224885); also: nearly all actives have a fitted effect of over 50% in size
In short: (§3)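 Tox21 10K library screened in qHTS format on HepG2 cells carrying RealTime-Glo reagents. Compounds were added after a 5 h preincubation, and the luminescent signal from continuous culture was measured repeatedly during 40 h treatment.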

[6] = qHTS RealTime-Glo MT Cell Viability Assay in HEK293 cells - 24 hour (AID 1224886); also: top concentration of the series differs between compounds; nearly all actives have a fitted effect of over 50% in size
In short: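 Luminescence generated by NanoLuc from substrate produced by living HEK293 cells served as the viability signal. Each value reflects the reading at its stated time point during continuous 40 h compound exposure at 37 C.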

[7] = qHTS RealTime-Glo MT Cell Viability Assay in HEK293 cells - 8 hour (AID 1224887); also: top concentration of the series differs between compounds; nearly all actives have a fitted effect of over 50% in size
In short: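 Luminescence, which tracks viable cell number through reduction of the prosubstrate to a NanoLuc substrate, was read over continuous 37 C culture. Cells (600/well) were premixed with reagent and rested 5 h before 23 nL of compound in DMSO was pinned.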

[8] = A CellTox Green Cytotoxicity Assay to monitor cytotoxicity in HEK293 cells - 16 hour (AID 1224888); also: nearly all actives have a fitted effect of over 35% in size
In short: as §1

[9] = A CellTox Green Cytotoxicity Assay to monitor cytotoxicity in HepG2 cells - 8 hour (AID 1224890); also: nearly all actives have a fitted effect of over 45% in size
In short: as §2

[10] = qHTS assay to identify small molecule antagonists of the estrogen receptor alpha (ER-alpha) signaling pathway using the BG1 cell line in the presence of 0.1 nM 17-beta-estradiol - cell viability counter screen (AID 1259241); also: nearly all actives have a fitted effect of over 40% in size
In short: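 VM7Luc4E2, 4,000 cells/well, phenol red-free medium + 10% charcoal-stripped FBS; 24 hr plating; cpd + 0.1 nM E2 final, 22 hr 37C/5% CO2; CellTiter-Fluor 30 min, fluorescence.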

[11] = qHTS assay to identify small molecule antagonists of the androgen receptor (AR) signaling pathway using the MDA cell line in the presence of 0.5 nM R1881 - cell viability counter screen (AID 1259242); also: nearly all actives have a fitted effect of over 45% in size
In short: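 Live-cell protease activity was measured by CellTiter-Fluor fluorescence after 30 min. Before that, MDA-kb2 MMTV-luciferase cells had 16 hr at 37C without CO2, exposed to test compounds and 0.5 nM R1881 final.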

[12] = qHTS assay to identify small molecule HDAC inhibitors (AID 1259364); also: top concentration of the series differs between compounds; nearly all actives have a fitted effect of over 45% in size
In short: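 Luminescence read after 30 min room-temperature HDAC-Glo incubation measures cellular class I/II HDAC activity. Compounds were applied for 2 hr at 37 C to HCT-116 wild-type cells seeded the day before.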

[13] = qHTS assay to identify small molecule HDAC inhibitors - cell viability counter screen (AID 1259365)
In short: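 Luminescence from CellTiter-Glo, developed 30min at room temperature, reports viability of wild-type HCT-116 cells treated 2hr with compounds at 37 C and 5% CO2 after overnight plating.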

[14] = qHTS assay to identify small molecule agonists of the sonic hedgehog signaling (Shh) pathway - cell viability counter screen (AID 1259366); also: nearly all actives have a fitted effect of over 50% in size
In short: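 Cytotoxicity counter screen run in the same wells as the Shh reporter assay. NIH/3T3 cells carrying a Gli1 response element–driven luciferase were treated with DMSO-dissolved compounds for 24hr, and live-cell protease activity was measured with CellTiter-Fluor.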

[15] = qHTS assay to identify small molecule antagonists of the sonic hedgehog signaling (Shh) pathway - cell viability counter screen (AID 1259367); also: nearly all actives have a fitted effect of over 55% in size
In short: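 Viability was read by CellTiter-Fluor fluorescence in the same wells, reagent added 23 hr into compound treatment and incubated 1 hr at 37C. The 3T3 Gli1-Luc reporter cells (2,000/well) received conditioned medium after compound and ran 24 hr.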

[16] = qHTS RealTime-Glo MT Cell Viability Assay in HepG2 cells - 0 hour (AID 1224889); also: nearly all actives have a fitted effect of over 50% in size
In short: as §3

[17] = target: Estrogen receptor (Homo sapiens) (UniProt P03372); assay: qHTS assay to identify small molecule antagonists of the estrogen receptor alpha (ER-alpha) signaling pathway using the BG1 cell line in the presence of 0.1 nM 17-beta-estradiol (AID 1259244); also: nearly all actives have a fitted effect of over 50% in size
In short: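 Luciferase luminescence (ONE-Glo, 30 min at room temperature) was read after 22 hr at 37C exposure to compounds plus 17beta-estradiol at 0.1 nM final. Cells were VM7Luc4E2 with endogenous ER-alpha and an ERE-driven luciferase, pre-cultured 5 days in hormone-depleted medium.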
% is scaled to controls: 0 for no effect and ±100 for the full control effect.

Chain of Estrogen receptor (Homo sapiens) (P03372 whole entry, looked up): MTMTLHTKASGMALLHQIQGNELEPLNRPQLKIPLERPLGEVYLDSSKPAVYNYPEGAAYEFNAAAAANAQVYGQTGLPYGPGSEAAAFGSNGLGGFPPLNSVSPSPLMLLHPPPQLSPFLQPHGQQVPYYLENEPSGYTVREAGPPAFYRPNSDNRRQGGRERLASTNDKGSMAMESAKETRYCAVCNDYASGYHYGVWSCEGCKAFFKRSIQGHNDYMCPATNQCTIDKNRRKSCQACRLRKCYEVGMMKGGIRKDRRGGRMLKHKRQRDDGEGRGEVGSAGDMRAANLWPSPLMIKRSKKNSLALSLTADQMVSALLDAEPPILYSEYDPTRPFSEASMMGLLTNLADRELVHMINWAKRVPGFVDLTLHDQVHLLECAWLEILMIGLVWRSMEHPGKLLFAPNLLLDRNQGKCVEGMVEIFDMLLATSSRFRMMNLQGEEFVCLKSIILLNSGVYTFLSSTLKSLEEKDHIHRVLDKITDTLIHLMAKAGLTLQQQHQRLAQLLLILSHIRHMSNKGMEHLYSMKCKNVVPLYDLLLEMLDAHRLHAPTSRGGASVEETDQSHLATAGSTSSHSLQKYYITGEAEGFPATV

CCC(C)S (stereo not given)
inactive: cytotoxicity increase [1] 1.61% [at 2.72 µM] | cytotoxicity [2] -2.37% [at 2.72 µM] | cytotoxicity increase [3] 1.17% [at 2.72 µM] | cytotoxicity increase [4] 0.141% [at 2.72 µM] | activity change, negative = cytotoxic [5] -0.5% [at 2.72 µM] | activity change, negative = cytotoxicity [6] 1.35% [at 2.72 µM] | activity change, negative = cytotoxicity [7] 2.1% [at 2.72 µM] | activity change [8] 1.7% [at 2.72 µM, active compounds read high] | cytotoxicity increase [9] -0.336% [at 2.72 µM] | activity change, negative = cytotoxicity [10] 5.76% [at 3.27 µM] | viability change, negative = cytotoxic [11] 1.28% [at 3.26 µM] | activity change, negative = inhibition [12] 0.148% [at 3.27 µM] | activity change, negative = cytotoxicity [13] 1.61% [at 3.27 µM] | viability change, negative = cytotoxic [14] 3.35% [at 3.27 µM] | viability change, negative = cytotoxic [15] 3.76% [at 3.27 µM]

COc1ccc2c(c1)CCCC2=O
inactive: Potency [1] | Potency [2] | Potency [3] | Potency [4] | Potency [5] | Potency [6] | Potency [8] | Potency [16] | Potency [9] | outcome [10] | Potency [11] | outcome [17] | Potency [12] | outcome [13] | Potency [14] | Potency [15]

Cc1cccn2c(=O)c(-c3nnn[nH]3)cnc12
inactive: Potency [1] | cytotoxicity [2] 0.312% [at 15.8 µM] | cytotoxicity increase [3] 2.82% [at 15.8 µM] | cytotoxicity increase [4] 9.95% [at 15.8 µM] | activity change, negative = cytotoxic [5] -6.35% [at 15.8 µM] | activity change, negative = cytotoxicity [6] 2.84% [at 15.8 µM] | activity change, negative = cytotoxicity [7] -0.563% [at 15.8 µM] | activity change, negative = cytotoxicity [16] -3.79% [at 15.8 µM] | cytotoxicity increase [9] 3.76% [at 15.8 µM] | activity change, negative = cytotoxicity [10] 2.88% [at 19 µM] | viability change, negative = cytotoxic [11] 3.32% [at 19 µM] | activity change, negative = inhibition [17] 3.45% [at 19 µM] | activity change, negative = inhibition [12] -1.21% [at 19 µM] | activity change, negative = cytotoxicity [13] -4.27% [at 19 µM] | viability change, negative = cytotoxic [14] 4.51% [at 19 µM] | Potency [15]

O=C1CCCC(=O)C1
inactive: Potency [1] | Potency [2] | Potency [3] | Potency [4] | Potency [5] | Potency [6] | Potency [7] | Potency [8] | Potency [9] | outcome [10] | Potency [11] | Potency [12] | outcome [13] | Potency [14] | Potency [15]

Cn1c(N)c(N=O)c(=O)n(C)c1=O
inactive: Potency [1] | Potency [2] | Potency [3] | Potency [4] | Potency [5] | Potency [6] | Potency [7] | Potency [8] | Potency [16] | Potency [9] | outcome [10] | Potency [11] | Potency [12] | outcome [13] | Potency [14] | Potency [15]

CCOC(=O)c1cccc(N)c1
inactive: Potency [1] | Potency [2] | Potency [3] | Potency [4] | Potency [5] | Potency [6] | Potency [7] | Potency [8] | Potency [9] | outcome [10] | Potency [11] | outcome [17] | Potency [12] | outcome [13] | Potency [14] | Potency [15]

CC(=O)OC/C=C(\C)CC/C=C(\C)CCC=C(C)C
inactive: Potency [1] | Potency [2] | Potency [3] | Potency [4] | Potency [5] | Potency [6] | Potency [7] | Potency [16] | Potency [9] | outcome [10] | Potency [11] | outcome [17] | Potency [12] | outcome [13] | Potency [14] | Potency [15]
